PrPC TRFRET = inhibitors of human cell surface prion protein PrPC, primary screen, cell-based, TR-FRET; Major prion protein (Homo sapiens), P04156; TR-FRET read-out; inhibition, % at 13.8 µM; 370,000 tested, 0.43% active; AID 720596, 2013; in the data active = inhibition above about 24%; note: 0% = median of the test wells and 100% = reference compound wells
TcdB inh = TcdB glycohydrolase inhibitors, primary screen, biochemical, single point, plate reader; TcdB glycohydrolase enzymatic assay; inhibition, % at 9.99 µM; 350,000 tested, 0.24% active; in the data active = inhibition above about 10%
VHR inh abs = VHR1 phosphatase inhibitors, primary screen, biochemical, absorbance, uHTS; Dual specificity protein phosphatase 3 (Homo sapiens), P51452; recombinant VHR phosphatase, pNPP absorbance; inhibition, % at 13.3 µM; 290,000 tested, 0.52% active; AID 1654, 2009; in the data active = inhibition above about 50%
The depositor's hits bear a star. Compounds with a hit are over-represented: about 0.82% of the library has one in this group of screens.

What do the screens show for `O=C(NC1CCCC1)C(c1cccnc1)N(Cc1ccccc1)C(=O)c1csnn1` (configuration not stated)?
PrPC TRFRET: -1.7; TcdB inh: 0.4; VHR inh abs: 52.9*

Results for O=C(COc1ccc2ccc(=O)oc2c1)NCCN1CCOCC1 ?
PrPC TRFRET: -11.1; TcdB inh: 13.1*

How did CCOc1ccc(S(=O)(=O)N2CCc3ccccc3C2)cc1 do in these assays?
PrPC TRFRET: 5.5; VHR inh abs: 22.6

How did COc1ccc(S(=O)(=O)N(C)C[C@@H]2Oc3ncc(C#CC4(O)CCCC4)cc3C(=O)N([C@@H](C)CO)C[C@@H]2C)cc1 do in these assays?
TcdB inh: 0.0

How did CO[C@@H]1CN(C)C(=O)c2cc(NC(=O)Cc3ccccc3)ccc2OC[C@@H](C)N(CC2CC2)C[C@H]1C do in these assays?
TcdB inh: 1.3

Results for CCS(=O)(=O)N1CCC2(CC1)CN(Cc1ccc3c(c1)OCO3)[C@@H](CO)c1c2c2ccc(OC)cc2n1C ?
TcdB inh: -1.1

What do the screens show for `CCCn1c(=S)[nH]c2cc(OC)c(OC)cc2c1=O`?
TcdB inh: 1.7; VHR inh abs: 1.2

How did O=[N+]([O-])c1ccc2nc(-c3ccc(Cl)cc3)[nH]c2c1 do in these assays?
PrPC TRFRET: -1.6; TcdB inh: 5.2; VHR inh abs: 0.5

How did Cc1cc(C)c(S(=O)(=O)NCc2nc3nc(C)cc(C)n3n2)c(C)c1 do in these assays?
PrPC TRFRET: -0.2; TcdB inh: 1.6; VHR inh abs: 37.0

How did CC(C)NC(=O)N(C)C[C@H]1Oc2ccc(NC(=O)C3CCCCC3)cc2C(=O)N([C@H](C)CO)C[C@H]1C do in these assays?
TcdB inh: -0.8

What do the screens show for `C[C@H](CO)N1C[C@H](C)[C@H](CN(C)Cc2cncnc2)Oc2ncc(-c3ccc(F)cc3)cc2C1=O`?
TcdB inh: -7.6

Results for CO[C@@H]1CN(C)C(=O)c2cc(NS(C)(=O)=O)ccc2OC[C@@H](C)N(CC2CCOCC2)C[C@@H]1C ?
TcdB inh: -2.0

What do the screens show for `COc1ccc([N+](=O)[O-])cc1NC(=S)NC(C)=O`?
PrPC TRFRET: -5.3; TcdB inh: 15.9*; VHR inh abs: 17.5

How did O=C(NC1CCCc2c1cnn2-c1ccc(F)cc1F)c1cnccn1 (configuration not stated) do in these assays?
PrPC TRFRET: 1.7; TcdB inh: 0.1; VHR inh abs: 17.4

Results for CS(=O)(=O)c1nc(S(=O)(=O)c2ccc(Cl)cc2)c(N2CCC(C(N)=O)CC2)s1 ?
PrPC TRFRET: 5.9; TcdB inh: -0.8; VHR inh abs: -5.0

What do the screens show for `COc1cccc(NC(=O)C[C@@H]2CC[C@H]3[C@H](COc4ccc(NC(C)=O)cc4C(=O)N3C)O2)c1`?
TcdB inh: -1.3

How did C[C@@H]1CCCCO[C@H](CN(C)C(=O)C2CCCCC2)[C@H](C)CN([C@H](C)CO)C(=O)c2cc(NC(=O)NC3CCCCC3)ccc2O1 do in these assays?
TcdB inh: -0.1

How did Cc1ccc(NNC(=O)c2ccno2)cc1C do in these assays?
PrPC TRFRET: 8.3; TcdB inh: 88.2*; VHR inh abs: 9.1

What do the screens show for `Cn1c(SCc2nc3ccccc3[nH]2)nnc1-c1cccs1`?
PrPC TRFRET: -6.5; TcdB inh: 2.8; VHR inh abs: 8.4

What do the screens show for `C/C(=N\Nc1ccc([N+](=O)[O-])cc1)c1cccc(N)c1`?
PrPC TRFRET: -20.1; TcdB inh: 15.2*; VHR inh abs: 17.8

What do the screens show for `COc1ccccc1/C=C(/CC(=O)NCc1ccc(F)cc1)c1nc2ccccc2s1`?
PrPC TRFRET: 7.3; TcdB inh: -1.2; VHR inh abs: 1.7

What do the screens show for `CCOc1ccccc1OCCCCN1CCCC1`?
PrPC TRFRET: -6.8; VHR inh abs: -21.5

What do the screens show for `CCOc1ccc(NC(=O)NCC2CCN(Cc3ccc(F)cc3)CC2)cc1`?
PrPC TRFRET: -6.5; TcdB inh: 1.3; VHR inh abs: 56.9*

Results for Cc1cc(NCCCn2ccnc2)n2nc(C)c(-c3ccccc3)c2n1 ?
PrPC TRFRET: -4.3; VHR inh abs: -2.4

What do the screens show for `CC(=O)N(c1ccccc1C)S(=O)(=O)c1ccc(Cl)cc1`?
PrPC TRFRET: 8.5; TcdB inh: 11.0*; VHR inh abs: 21.8

How did O=C(Nc1ccc(Cl)cc1)N[C@H]1CC[C@H](CCNC(=O)c2cc(Cl)cc(Cl)c2)O[C@@H]1CO do in these assays?
TcdB inh: -1.1

What do the screens show for `COc1ccc(C(=O)NNC(=S)NC(=O)c2cccnc2)cc1`?
PrPC TRFRET: -3.0; TcdB inh: 2.9; VHR inh abs: 1.9

Results for COc1ccc(NC(=O)CN2CCN(CC(=O)Nc3ccccc3Cl)CC2)cc1Cl ?
PrPC TRFRET: -8.5; VHR inh abs: 50.8*

How did Cc1ccc2c(c1)c(C)cc[n+]2Cc1ccccc1 do in these assays?
PrPC TRFRET: -2.7; VHR inh abs: -8.8

How did COc1ccc(CN(C)C[C@@H]2Oc3ccc(NS(=O)(=O)c4c(C)noc4C)cc3CC(=O)N([C@@H](C)CO)C[C@H]2C)cc1 do in these assays?
TcdB inh: -0.3

Results for Cc1cccc(-c2c(NC(=O)c3ccco3)oc3c(C)cccc3c2=O)c1 ?
PrPC TRFRET: 1.8; TcdB inh: -3.7; VHR inh abs: 12.3

What do the screens show for `Oc1ccc(/C=N/Nc2ncnc3nc[nH]c23)cc1`?
PrPC TRFRET: 1.9; TcdB inh: 10.3*; VHR inh abs: 25.0

What do the screens show for `Cc1noc(C)c1NC(=O)Nc1ccc2c(c1)C(=O)N([C@@H](C)CO)C[C@@H](C)[C@H](CN(C)S(=O)(=O)c1ccc(Cl)cc1)OCCCC[C@@H](C)O2`?
TcdB inh: 2.7

How did CCCCc1cc(=O)oc2c(C)c(OCC(=O)N3CCCC3)ccc12 do in these assays?
PrPC TRFRET: -2.3; TcdB inh: 1.0; VHR inh abs: 18.5

What do the screens show for `COc1ccc2c3c([nH]c2c1)[C@H](CO)N(C(=O)C1CCC1)CC31CCN(C(=O)NC(C)C)CC1`?
TcdB inh: 1.2

What do the screens show for `COc1ccc(N2CCC(CNC(=O)Nc3ccc(Cl)cc3)C2)cc1` (configuration not stated)?
PrPC TRFRET: 6.8; TcdB inh: -14.7; VHR inh abs: 52.1*

Results for CC(=O)Nc1ccc(OC(=O)c2cc([N+](=O)[O-])ccc2Cl)cc1 ?
TcdB inh: 1.8; VHR inh abs: 31.6

Results for COC(=O)C1=C(C(=O)OC)[C@]2([C@@H]3CCCCN[C@@H](Cc4ccccc4)C(=O)N3Cc3ccccc3)C=C[C@H]1O2 ?
PrPC TRFRET: 13.8; TcdB inh: 0.3

Results for Cc1ccc(S(=O)(=O)Cc2ccc(C(=O)N3CCc4ccccc4C3)o2)cc1 ?
PrPC TRFRET: -0.9; TcdB inh: -0.2; VHR inh abs: 54.5*

Results for O=C(CCNC(=O)c1ccccc1Cl)Nc1cc(S(=O)(=O)N2CCOCC2)ccc1N1CCOCC1 ?
PrPC TRFRET: 1.5; TcdB inh: 0.6; VHR inh abs: 19.1

Results for COc1cc([N+](=O)[O-])ccc1NC(=O)Oc1ccc(NC(C)=O)cc1 ?
PrPC TRFRET: 9.2; TcdB inh: 10.4*; VHR inh abs: 4.9

How did CNC(=O)N(O)C1N(/N=C/c2ccc(SC)cc2)C(=S)SC1(C)C (configuration not stated) do in these assays?
PrPC TRFRET: 9.5; TcdB inh: 10.2*; VHR inh abs: 10.4

Results for CC(=O)Oc1ccc(/C=N/NC(=O)CCSc2ccccc2)cc1 ?
PrPC TRFRET: 1.0; TcdB inh: 10.7*; VHR inh abs: -15.2

How did O=C(O)C[C@@H]1C(=O)O[C@@H]2C(COC(=O)c3cc(O)c(O)c(O)c3)O[C@@H](OC(=O)c3cc(O)c(O)c(O)c3)[C@@H](OC(=O)c3cc(O)c(O)c4c3[C@H]1[C@H](O)C(=O)O4)[C@H]2OC(=O)c1cc(O)c(O)c(O)c1 (some centres not stated) do in these assays?
VHR inh abs: 113.8*
